Test results taken from PubChem BioAssay AID588397 (National Center for Advancing Translational Sciences (NCATS), 2011).
Where “and” joins values, the source holds several entries; their conditions need not be identical. Equal values may be shown once. Hit rate of the full screen: of about 1,300 compounds, about 1,000 (77%) were called active. Inconclusive results (about 7%) are left out. The call rests on the fitted dose curve; in most records, active means well fitted inhibition curve with a large enough effect; inconclusive means small, poorly fitted or top-dose-only effect; inactive means no such curve, though single readings can be large or run the other way. So high a share suggests a set chosen from earlier hits. The list shows a part of the results.

test: qHTS of small molecules that selectively kill Giardia lamblia: Hit Validation.;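 further: viability measured as ATP content by luminescence so killing lowers signal; nearly all actives have a fitted effect of over 65% in size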; conditions: Giardia lamblia trophozoite viability, dose-response; series mostly up to 38.3 µM; activity change, negative = killing: at the top concentration
From the text: Giardia lamblia is a human pathogen afflicting impoverished nations, and the most common cause of outbreaks of diarrhea in the United States. Giardia has been classified by the CDC as a category B bioterrorism organism. The favored anti giardiasis drugs in the US are metronidazole or tinidazole, compounds that have undesirable side effects. Moreover, increasing resistance to drug regimes and recurrence are a concern. It is thus clear that alternative drug treatments are needed.
In a collaboration between the University of Maryland, College Park and the NIH Chemical Genomics Center, a bioluminescence Giardia viability assay based on the trophozoites' ATP content was developed. This assay is suitable for high throughput screening, and miniaturized the assay for compound screening in 1536-well plates. The goal of the project is to screen the Molecular Libraries Small Molecule Repository (MLSMR) for compounds that selectively kill Giardia trophozoites.
NIH Chemical Genomics Center [NCGC]
NIH Molecular Libraries Probe Centers Network [MLPCN]
Assay Submitter (PI): Osnat Herzberg, University of Maryland, College Park, MD.
1. Dispense 2 ul/well media
2. Dispense 23 nl/well compounds
3. Dispense 4 ul/well Giardia trophozoites at a concentration of 100 cells/well
4. Incubate 48 hrs at 37 deg C anaerobically
5. Dispense 4 ul/well ATPLite 1-Step Luminescence assay kit
6. Incubate 15-30 min at room temperature
7. Read luminescence signal on ViewLux plate reader
On the % scale 0 is the no-effect control and ±100 the full control effect; potency means the concentration at half of the fitted maximal effect.

SMILES | Potency | activity change, negative = killing
O=C(/C=C/c1ccc([N+](=O)[O-])s1)N1CCCCC1 | 1.45 µM (active) | –
Cc1ncc([N+](=O)[O-])n1CCO | 4.1 µM (active) and 4.6 µM (active) | –
O=C(CCN1C(=O)c2ccccc2C1=O)Nc1ccccc1C(F)(F)F | – | 21% (inactive)
O=C(Nc1nc2ccccc2s1)c1ccc([N+](=O)[O-])o1 | 1.03 µM (active) | –
O=C(C1=C(c2ccccc2)C(=O)c2ccccc2C1=O)c1ccccc1 | 11.6 µM (active) | –
Cc1ccnc(NC(=O)c2ccc3c(c2)OCO3)c1 | 2.59 µM (active) | –
COc1ccc(-n2nc([N+](=O)[O-])c(=NCCc3ccc(C)cc3)n2O)cc1 | 4.1 µM (active) | –
Cc1oc2c(c1C(=O)N1CCOCC1)C(=O)c1ccccc1C2=O | 3.26 µM (active) | –
O=[N+]([O-])c1ccc(/C=N/NC(=S)Nc2ccc(Cl)cc2Cl)s1 | 3.65 µM (active) | –
O=[n+]1c2c(n([O-])c3cc(Br)ccc31)CCCC2 | 2.31 µM (active) | –
CCCSc1ccc2nc(NC(=O)OC)[nH]c2c1 | 0.516 µM (active) | –
O=C1CSC(c2ccc(F)cc2)N1c1c(F)cccc1F (stereo unspecified) | – | -0.629% (inactive)
NC(=O)CCCn1c(C(=O)c2cc(Cl)c(N)c(Cl)c2)c2ccc([N+](=O)[O-])cc2[n+]1[O-] | 5.16 µM (active) | –
Cc1cc(N2CCN(C)CC2)nc2ccc(NC(=S)N3CCN(c4cccc(Cl)c4)CC3)cc12 | 1.16 µM (active) | –
C[C@@H]1CN([C@@H](C)CO)C(=O)c2cccc(NS(=O)(=O)c3cccs3)c2O[C@H]1CN(C)Cc1ccc(C(F)(F)F)cc1 | 3.65 µM (active) | –
COc1ccc2cc(-c3cc(C(=O)OCC(=O)Nc4c(C)n(C)n(-c5ccccc5)c4=O)c4ccccc4n3)ccc2c1 | 0.41 µM (active) | –
Cc1ccc(S(=O)(=O)Nc2ccc(C(OC(=O)c3ccccc3[N+](=O)[O-])(C(F)(F)F)C(F)(F)F)cc2)cc1 | 3.65 µM (active) | –
CCOC(=O)c1nnn(-c2ccc([N+](=O)[O-])cc2[N+](=O)[O-])c1C | 8.18 µM (active) | –
O=C1c2ccccc2C(=O)C1c1ccncc1 | 7.29 µM (active) | –
[O-][n+]1c2ccccc2c2n1CCCN=C2c1ccc(Cl)cc1 | 1.3 µM (active) | –
O=C(Nc1cc(S(=O)(=O)N2CCOCC2)ccc1N1CCOCC1)c1ccc([N+](=O)[O-])s1 | 4.1 µM (active) | –
NCCCn1c(C(=O)c2cc(Cl)c(N)c(Cl)c2)c2ccccc2[n+]1[O-] | 1.3 µM (active) | –
Cc1ccc(-n2nc3c(N4CCC(C(=O)NCc5cccc(F)c5)CC4)nnc(C)c3c2C)cc1 | – | -12.7% (inactive)

SMILES | Potency | activity change, negative = killing
Cc1ccc(C(=O)c2c3ccc(C(F)(F)F)cc3[n+]([O-])n2CCCN)cc1 | 1.03 µM (active) | –
CC(C)(C)C1C/C(=C/c2ccccn2)C(=O)/C(=C/c2ccccn2)C1 (stereo unspecified) | 6.5 µM (active) | –
CCCn1c(C)cc(C(=O)COc2ccc(C)nc2[N+](=O)[O-])c1C | 1.03 µM (active) | –
COc1cc(N=c2c([N+](=O)[O-])nn(-c3ccc4c(c3)OCCO4)n2O)cc(OC)c1 | 5.16 µM (active) | –
CC(C)CC(=O)NC(=S)NNC(=O)c1ccc([N+](=O)[O-])cc1 | 1.3 µM (active) | –
CC1CCN(c2ccc(NC(=O)c3ccc([N+](=O)[O-])o3)cc2)CC1 | 1.16 µM (active) | –
c1ccc(-c2nc(-c3cnc4ccccc4n3)cs2)cc1 | 5.79 µM (active) | –
Cc1ccc(NC(=O)c2ccc([N+](=O)[O-])o2)c(C)c1 | 1.3 µM (active) | –
CN(C)c1ccc(N=Nc2ccccc2C(=O)OCC(=O)N2CCCC2)cc1 | 1.45 µM (active) | –
Clc1ccccc1CSc1nc2ccncc2[nH]1 | 3.65 µM (active) | –
O=C(N/N=C\c1ccc(O)c([N+](=O)[O-])c1)C1COc2ccccc2O1 (stereo unspecified) | 5.16 µM (active) | –
c1ccc2cc3c(NCCN4CCOCC4)ccnc3cc2c1 | 1.83 µM (active) | –
COc1cccc(CSc2nc3ccncc3[nH]2)c1 | 1.63 µM (active) | –
O=C(Cc1csc(Nc2nc(=S)[nH]c3ccccc23)n1)NCCCN1CCN(c2ccccc2F)CC1 | 14.5 µM (active) | –
O=Nc1c2ccc[nH]c-2c2ccc([N+](=O)[O-])cc12 | 1.03 µM (active) | –
COc1cc(Nc2ccc(C)cc2)c([N+](=O)[O-])nc1[N+](=O)[O-] | 1.45 µM (active) | –
O=[N+]([O-])c1nn(-c2ccc3c(c2)OCCO3)n(O)c1=NCCC1=CCCCC1 | 1.63 µM (active) | –
NC(=O)c1oc2ccccc2c1NC(=O)c1ccc([N+](=O)[O-])o1 | 0.65 µM (active) | –
O=C(NC1CCS(=O)(=O)C1)c1ccc(N2CCCCC2)c([N+](=O)[O-])c1 (stereo unspecified) | 2.31 µM (active) | –
COc1ccc2oc(C(=O)OC(C)C(=O)NCc3ccccc3)c(C)c2c1 (stereo unspecified) | – | -21.9% (inactive)
Cc1ccnn1CC(=O)N/N=C/c1ccc([N+](=O)[O-])s1 | 3.65 µM (active) | –
COc1ccc(CC(=O)NCC(=O)Nc2ccccc2Br)cc1 | – | -17.5% (inactive)
O=[N+]([O-])c1nn(-c2ccc3c(c2)OCCO3)n(O)c1=NCc1ccccc1Cl | 4.6 µM (active) | –

SMILES | Potency | activity change, negative = killing
O=C(/C=C/c1ccc([N+](=O)[O-])s1)N1CCN(c2ccccc2)CC1 | 1.45 µM (active) | –
CCN1CCN(c2ccc(NC(=O)c3ccc([N+](=O)[O-])o3)cc2Cl)CC1 | 0.729 µM (active) | –
Cc1cc2[nH]c3c(c[n+](C)c4ccccc34)c2cc1C | 1.16 µM (active) | –
O=C(NCc1cccnc1)c1ccc([N+](=O)[O-])o1 | 1.16 µM (active) | –
Cn1c(=O)c(=O)n(C)c2cc([N+](=O)[O-])c(N3CCOCC3)cc21 | 4.1 µM (active) | –
Cc1ccc(CSc2nc3ccncc3[nH]2)cc1 | 0.259 µM (active) | –
COc1ccccc1NC(=O)C(=O)N/N=C/c1ccc([N+](=O)[O-])s1 | 2.05 µM (active) | –
COc1ccc(CNC(=O)COc2cccnc2[N+](=O)[O-])cc1 | 6.5 µM (active) | –
Cc1cc2ccccn2c1C(=O)c1ccc([N+](=O)[O-])cc1[N+](=O)[O-] | 4.6 µM (active) | –
Cc1ccc2nccnc2c1 | 1.3 µM (active) | –
CC(=O)c1c(C)n([O-])c2cc(C)ccc2[n+]1=O | 0.818 µM (active) | –
O=[N+]([O-])c1ccc(/C=N/Nc2ncccc2[N+](=O)[O-])s1 | 2.31 µM (active) | –
O=C1c2ccccc2C(=O)c2c1ccc1c(=O)n(C3CCCCC3)[nH]c21 | 2.31 µM (active) | –
O=C(N/N=C\c1ccc([N+](=O)[O-])s1)C1COc2ccccc2O1 (stereo unspecified) | 4.1 µM (active) | –
O=C(Nc1ccc(Cc2ccncc2)cc1)c1ccc([N+](=O)[O-])o1 | 1.16 µM (active) | –
COc1ccc(CN(C(=O)CSc2nnc(-c3ccc(OC)c(OC)c3)o2)c2ccc(F)cc2)cc1 | 3.65 µM (active) | –
O=c1cccc(-c2ccccc2)[nH]1 | – | -19.2% (inactive)
CC1(C(=O)N/N=C/c2ccc([N+](=O)[O-])o2)CC1(Br)Br (stereo unspecified) | 0.65 µM (active) | –
CN1C(=O)/C(=C/c2ccc(O)c([N+](=O)[O-])c2)NC1=S | 3.26 µM (active) | –
Cc1cc(C(=O)N/N=C/c2ccc([N+](=O)[O-])o2)c(C)o1 | 0.579 µM (active) | –
Cc1ccc([N+](=O)[O-])cc1NC(=O)C1CCN(S(C)(=O)=O)CC1 | – | -23.7% (inactive)
COc1ccc(Cn2ccnc2SCC(=O)NC2CCCC2)cc1 | – | -1.53% (inactive)
CC(=O)NC(Cc1cccc(C)c1)C(=O)NC1CCN(c2ncccc2[N+](=O)[O-])CC1 (stereo unspecified) | 4.6 µM (active) | –

SMILES | Potency | activity change, negative = killing
O=[N+]([O-])c1cc(C(F)(F)F)ccc1Oc1cccnc1[N+](=O)[O-] | 4.1 µM (active) | –
O=C(Nc1ccccc1N1CCOCC1)c1ccc([N+](=O)[O-])o1 | 1.3 µM (active) | –
Cc1ccc(OCc2ccc([N+](=O)[O-])cc2)c([N+](=O)[O-])n1 | 3.26 µM (active) | –
Cc1onc(NC(=O)c2ccc([N+](=O)[O-])o2)c1Br | 1.63 µM (active) | –
CCOC(=O)C1=C(C)N=c2s/c(=C/c3cccc([N+](=O)[O-])c3O)c(=O)n2C1c1cc(OC)c(OC)c(OC)c1 (stereo unspecified) | 2.9 µM (active) | –
Cc1ccc(N=Nc2c(O)ccc3n[nH]nc23)cc1 | 3.65 µM (active) | –
O=C(Nc1cccc2ccccc12)C12CC3CC(C1)CC(n1cnc([N+](=O)[O-])n1)(C3)C2 | 3.65 µM (active) | –
COC(=O)c1sc(NC(=O)c2ccc([N+](=O)[O-])o2)c(C#N)c1C | 0.29 µM (active) | –
COc1ccc(/C(O)=C2/C(=O)C(=O)N(CCCN3CCOCC3)C2c2ccc(N(C)C)cc2)cc1 (stereo unspecified) | – | -18.1% (inactive)
Cc1ccc(NC(=S)N/N=C/c2ccc([N+](=O)[O-])s2)cc1 | 2.31 µM (active) | –
COc1ccc(OC)c(/C=C/c2ccc3ccccc3n2)c1 | – | -32.6% (inactive)
Cc1oc2c(c1C(=O)N1CCC(C)CC1)C(=O)c1ccccc1C2=O | 3.65 µM (active) | –
CN(C)c1ccc(/C=C/c2ccc3cc(N)ccc3n2)cc1 | 0.183 µM (active) | –
O=C(Nc1ncccn1)c1ccc([N+](=O)[O-])o1 | 1.3 µM (active) | –
Cc1ccc(Nc2ccc([N+](=O)[O-])nc2[N+](=O)[O-])cc1 | 3.26 µM (active) | –
O=C(Nc1ccc2cn[nH]c2c1)c1ccc(S(=O)(=O)N2CCOCC2)cc1 | – | 11.3% (inactive)
O=[N+]([O-])c1c(Nc2ccc(Br)cc2)ccc2nonc12 | 2.9 µM (active) | –
Cc1ncc([N+](=O)[O-])n1CCOC(=O)NC(NCc1cccnc1)C(Cl)(Cl)Cl (stereo unspecified) | 0.46 µM (active) | –
Cc1ncc([N+](=O)[O-])n1CCOC(=O)NC(NCc1ccccc1)C(Cl)(Cl)Cl (stereo unspecified) | 0.206 µM (active) | –
CCc1cccc(N=c2c([N+](=O)[O-])nn(-c3ccc(Cl)cc3)n2O)c1 | 1.45 µM (active) | –
COc1ccc(NC(=O)C(c2ccc(Cl)cc2)C(C)C)cn1 (stereo unspecified) | – | -25.3% (inactive)
O=c1c2c(-c3ccccc3)csc2ncn1/N=C/c1ccc(O)c([N+](=O)[O-])c1 | 2.9 µM (active) | –
